{
  "source": "PubChem BioAssay (EPA / NIEHS)",
  "note": "Calls of active or inactive are those of the source. Rule for the calls: active = hit-call score of the fitted dose curve at least 0.9, where 1 is the maximum; inactive = score below 0.9.",
  "data": [
    {"test": "CCTE_Padilla_ZF_Score.Blood_pooling: CCTE's 144 Hour Post-fertilization zebrafish Assay Score for Blood Pooling, Padilla Lab (AID 2284415)", "experimental": "CCTE_Padilla_ZF_Phenotype_Score is a whole embryo, multiplexed assay using zebrafish ova exposed for 144 hours post fertilization on a 96-well plate.CCTE_Padilla_ZF_Score.Blood_pooling is one of one assay component(s) measured or calculated from the CCTE_Padilla_ZF_Phenotype_Score assay. It is designed to make measurements of zebrafish development as detected with brightfield microscopy of developing zebrafish embryos.Data from the assay component CCTE_Padilla_ZF_Score.Blood_pooling was analyzed into 1 assay endpoints. This assay endpoint, CCTE_Padilla_ZF_Score.Blood_pooling, was analyzed in the positive analysis fitting direction relative to DMSO as the negative control and baseline of activity. Using a type of viability reporter, gain-of-signal activity can be used to understand changes in developmentals as they relate to the whole embryo. To generalize the intended target to other relatable targets, this assay endpoint is annotated to the zebrafish development intended target family, where the subfamily is swim bladder morphogenesis.\nZebrafish husbandry: Wild type adult zebrafish (Danio rerio; undefined outbred stock obtained from Aquatic Research Organisms, Hampton, NH, 03842) were housed in an AAALAC-approved animal facility at 28C with a 14:10 h light: dark cycle (lights on at 08:30 h). Adult fish (2-3 females per male; density = 15-20 adults per tank) were kept in one of several 9-liter (L) flow-through colony tanks (Aquaneering Inc., San Diego, CA). All adults in a colony tank were placed in a 2 L (static) breeding tank (Aquatic Habitats, Apopka, FL) one hour prior to light onset. Typically, adults from two to three colony tanks were mated on the same day. Two hours after light onset the adults were returned to the colony tank. All embryos were gathered from each breeder tank, pooled, and placed in a 28C water bath for 2 h, followed by two washes with 0.06% bleach (v/v) in 10% Hanks' Balanced Salt Solution (13.7 mM NaCl 0.54 mM KCl, 25 uM Na2HPO4, 130 uM CaCl2 100 um MgSO4 and 420 um NaHCO3,), hereafter referred to as Hanks' solution, for 5 min in order to remove any residual bacteria or fungi. Immediately following washing, the embryos were examined, and healthy embryos were separated from dead or unfertilized eggs and moved into fresh Hanks'. Chemical exposures: Zebrafish embryos were exposed in 96-well plates. Between 6- and 8-hours post fertilization (hpf), healthy embryos (with chorions) were transferred, one embryo per well, into 96 well (0.5 mL) microtiter plates (Cell Culture-Treated, Flat-Bottom Microplate 96 well [Corning Costar, Kennebunk, ME; Cat 09-761-145]) filled with 200 uL of Hanks' solution. A random number generator was used to assign the order in which the rows of embryos were plated in 96 well plates each week. After plating, the embryos were dosed with 0.8 uL of the chemical dosing solution then immediately sealed with AlumaSeal II (Excel Scientific Inc, Victorville, CA) to prevent volatilization of the chemicals, and then placed in a leakproof secondary container. These containers were placed in an incubator maintained on a 14:10 h light: dark cycle at 26C for rearing. On 5 dpf, live larvae were gently moved out of the plate with test chemicals and into a new 96 well mesh plate (Millipore Corp., Bedford, MA) with just the Hanks' solution. Once within the mesh well plate, the animals were rinsed with 400 uL of fresh Hanks' three times, and then the plates were covered with a non-adhesive material (Microseal A, BioRad, Hercules, CA), plate lid added, and then plate sides wrapped in Parafilm (PM992, Bermis Company, Neenah, WI), and returned to the incubator. […]", "values": [
      {"smiles": "O=C(O)C(F)(OC(F)(F)C(F)(F)C(F)(F)F)C(F)(F)F", "note": "(centres undefined)", "outcome": "inactive"},
      {"smiles": "FC(F)(F)C(F)(C(F)(F)F)C(F)(F)C(F)(F)CC1CO1", "note": "(centres undefined)", "outcome": "inactive"},
      {"smiles": "O=C(O)C(F)(F)OC(F)(F)C(F)(F)OC(F)(F)C(=O)O", "outcome": "inactive"},
      {"smiles": "C=CC(=O)OCC(F)(F)C(F)F", "outcome": "inactive"},
      {"smiles": "OCC(F)(F)OC(F)(F)C(F)(F)OC(F)(F)C(F)(F)OC(F)(F)CO", "outcome": "inactive"},
      {"smiles": "O=C(O)C(F)(F)C(F)(F)C(=O)O", "outcome": "inactive"},
      {"smiles": "COC(=O)C(F)(F)C(F)(F)OC(F)(C(F)(F)F)C(F)(F)OC(F)=C(F)F", "note": "(centres undefined)", "outcome": "inactive"},
      {"smiles": "OCC(F)(F)OC(F)(F)C(F)(F)OC(F)(F)C(F)(F)OC(F)(F)F", "outcome": "inactive"},
      {"smiles": "O=S(=O)(F)C(F)(F)C(F)(F)C(F)(F)C(F)(F)C(F)(F)C(F)(F)C(F)(F)C(F)(F)F", "outcome": "inactive"},
      {"smiles": "O=C(O)C=CC(F)(C(F)(F)F)C(F)(F)F", "outcome": "inactive"},
      {"smiles": "OCC(F)(F)OC(F)(F)C(F)(F)OC(F)(F)CO", "outcome": "inactive"},
      {"smiles": "O=C(O)C(F)(F)OC(F)(F)C(F)(F)OC(F)(F)F", "outcome": "inactive"},
      {"smiles": "NC(=O)C(F)(F)C(F)(F)F", "outcome": "inactive"},
      {"smiles": "CC(O)C(F)(F)C(F)(F)F", "note": "(centres undefined)", "outcome": "inactive"}
    ]}
  ]
}
